Screening data deposited in PubChem by Broad Institute.
dFosB activator: activators of delta FosB homodimer, primary screen, biochemical, fluorescence polarization, TAMRA-CDK5 oligo, single point. hit rate 0.99% among 340,000. purified delta FosB; percent of positive-control signal above neutral wells. activation, % at 25 µM. Protein FosB (Mus musculus), P13346;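 active = mean activation above about 17%, with every replicate also reaching it, limit read from the data, passing the limit was not always enough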
Target sequence (P13346 whole entry, looked up): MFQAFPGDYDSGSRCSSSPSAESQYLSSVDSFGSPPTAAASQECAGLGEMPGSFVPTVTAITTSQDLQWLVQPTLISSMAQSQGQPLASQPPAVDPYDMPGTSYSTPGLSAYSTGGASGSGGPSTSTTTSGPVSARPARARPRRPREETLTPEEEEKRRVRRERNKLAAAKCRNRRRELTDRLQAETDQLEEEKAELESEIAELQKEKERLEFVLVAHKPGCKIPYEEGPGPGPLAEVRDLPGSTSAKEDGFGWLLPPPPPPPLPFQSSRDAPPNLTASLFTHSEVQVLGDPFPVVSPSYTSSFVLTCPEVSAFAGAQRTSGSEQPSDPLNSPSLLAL
SIRT5 block: SIRT5 desuccinylase inhibitors, primary screen, biochemical, fluorescence imaging, single point, set 5; NAD-dependent protein deacylase sirtuin-5, mitochondrial (Homo sapiens), Q9NXA8; Purified SirT5, succinyl-peptide AMC, trypsin-coupled fluorescence; inhibition, % at 15 µM; hit rate 1.1% among 330,000; AID 652115, 2013; in the data active = inhibition above about 15%
CDK5 p35 inh: inhibitors of human CDK5/p35 kinase, primary screen, biochemical, single concentration; AID 488839, 2010; hit rate 0.01% among 330,000; Recombinant CDK5/p35, ADP-Glo luminescence, 60 min; inhibition, % at 10 µM; Cyclin-dependent kinase 5 (Homo sapiens) + Cyclin-dependent kinase 5 activator 1 (Homo …;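 active = highest replicate inhibition of at least 50% and at least 75% of replicates reaching 50%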
FGF22 binding: binders of human FGF22 protein, primary screen, FGF22 synaptogenesis inhibitor project, biophysical, thermal shift, single point. Fibroblast growth factor 22 (Homo sapiens), Q9HCT0. recombinant FGF22 thermal shift, SYPRO orange fluorescence; percent of sucrose octasulfate shift, DMSO zero. activity (Tm shift, normalised), % at 9.99 µM. hit rate 1.5% among 340,000;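 active = mean Tm shift, scaled 0 neutral to 100 positive control, at about 1.3% or above, every replicate too, limit read from the data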
Target sequence (Q9HCT0 whole entry, looked up): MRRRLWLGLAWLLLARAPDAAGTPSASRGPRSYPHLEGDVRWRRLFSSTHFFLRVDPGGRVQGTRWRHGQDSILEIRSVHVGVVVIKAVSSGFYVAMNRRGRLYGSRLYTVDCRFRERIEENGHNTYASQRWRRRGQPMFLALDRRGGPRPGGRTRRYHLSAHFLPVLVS
PvdQ acylase: P. aeruginosa PvdQ acylase inhibitors, primary screen, biochemical, fluorescence, plate reader and imaging, single point. PvdQ acylase [Pseudomonas aeruginosa LESB58]. purified PvdQ acylase. inhibition, % at 10 µM. hit rate 0.063% among 340,000. AID 488965, 2010; in the data active = inhibition above about 30%, passing the limit was not always enough
PglD DTNB: C. jejuni PglD acetyltransferase inhibitors, primary screen, biochemical, DTNB colorimetric, single point | UDP-N-acetylbacillosamine N-acetyltransferase PglD (Campylobacter jejuni) | purified PglD enzyme, DTNB colorimetric CoA detection | inhibition, % at 12.5 µM | hit rate 0.098% among 360,000; in the data active = inhibition above about 16%, passing the limit was not always enough
Hits are given with their value; 0 = inactive; - = no result given; ! = not confirmed by another sample. Most compounds without a hit are left out; they make up all but 2.8% or so of the library.

SMILES | dFosB activator | SIRT5 block | CDK5 p35 inh | FGF22 binding | PvdQ acylase | PglD DTNB
O=C(Nc1ccc(OC(F)(F)C(F)F)c(NC(=O)c2ccc(F)cc2)c1)c1ccc(F)cc1 | 0 | - | 0 | - | 0 | 0
CO[C@@H]1CN(C)C(=O)c2ccc(NS(=O)(=O)c3ccccc3C)cc2OC[C@@H](C)N(S(=O)(=O)c2ccccc2)C[C@H]1C | - | 0 | - | 0 | - | 0
CSc1nsc2nc(=O)c(/C=C3\C=Nc4ccccc43)c(N)n12 | 0 | 0 | 0 | 1.5 | 0 | 0
CCCNC(=O)N1CCC2(CC1)CN(C(C)=O)[C@H](CO)c1[nH]c3cc(OC)ccc3c12 | - | - | - | 0 | - | -
O=C(Cn1ccc(=O)[nH]c1=O)Nc1ccc(O)c([N+](=O)[O-])c1 | 0 | - | 0 | 43 | 0 | 0
CN(C)/C=C(/C(=O)c1ccc(Cl)c(Cl)c1)S(C)(=O)=O | 0 | 0 | 0 | 44 | 0 | 0
O=C1CCOc2cc(OCc3ccccc3)ccc21 | 0 | - | 0 | - | 0 | 0
COc1ccc(NC(=O)Nc2cccc3c2O[C@@H](CN(C)Cc2ccc(Oc4ccccc4)cc2)[C@@H](C)CN([C@@H](C)CO)C3=O)cc1 | - | 15.3 | - | 0 | - | 0
Cc1ccc(C(=O)N2CCN(C(=O)C3CCCO3)CC2)cc1 (configuration not stated) | 0 | 0 | 0 | 0 | 0 | 0
C[C@@H]1CN([C@@H](C)CO)C(=O)Cc2cc(NS(=O)(=O)c3cccs3)ccc2O[C@H]1CN(C)Cc1ccc(-c2ccccc2)cc1 | - | 17 | - | 0 | - | 0
C[C@@H]1CN([C@H](C)CO)C(=O)c2cc(NS(C)(=O)=O)ccc2O[C@@H](C)CCCCO[C@@H]1CN(C)Cc1ccc(C(=O)O)cc1 | - | 0 | - | 0 | - | 0
Cc1cccc(NC(=O)CNC(=O)COc2ccc(C(=O)c3ccc(F)cc3)cc2)c1C | 0 | - | 0 | - | 0 | -
CC(C)CNC(=O)COC(=O)CCC(=O)c1cccs1 | 0 | 0 | 0 | 43 | 0 | -
COc1ccc(NC(=O)CSc2nc(N)c(NC(=O)c3ccccc3F)c(=O)[nH]2)cc1 | 0 | 0 | 0 | 0 | 0 | 0
Cn1c(N)c(S(=O)(=O)NCc2ccc(Cl)cc2)c(=O)n(C)c1=O | 0 | 0 | 0 | 43.6 | 0 | -
O=C(c1cccc(Cl)c1)C1CCCN(C(=O)c2ccc3c(c2)OCO3)C1 (configuration not stated) | 0 | 0 | 0 | 0 | 0 | 0
C[C@H](CO)N1C[C@H](C)[C@@H](CN(C)Cc2ccc3c(c2)OCO3)Oc2cc(-c3cccc(C(=O)N(C)C)c3)ccc2S1(=O)=O | - | 17.8 | - | 0 | - | 0
CC(CC(=O)N1CCN(c2ccc(C(F)(F)F)cn2)CC1)n1ccnc1 (configuration not stated) | 0 | 0 | 0 | 43.1 | 0 | -
Cc1ccc(NC(=O)c2ncn(CC(=O)NCc3ccccc3)n2)cc1C | 0 | 0 | 0 | 0 | 0 | 0
CO[C@H]1CN(C)C(=O)c2ccc(NC(=O)Nc3ccc(Cl)c(Cl)c3)cc2OC[C@H](C)NC[C@@H]1C | - | 0 | - | 0 | - | 0
COC(=O)[C@@]12C[C@@H](CC(=O)NCc3ccccc3)C(=O)N(Cc3cccc4ccccc34)C1=CCC(C)(C)C2 | - | 0 | - | 20 | - | -
Nc1ccc(C(CC(=O)O)n2cccc2)cc1 (configuration not stated) | 0 | 21 | 0 | 0 | 0 | 0
Cc1cc(C)n2nc(C)c(Br)c2n1 | 0 | 0 | 0 | 44 | 0 | -
Cc1cc(S(=O)(=O)Nc2ccc(C(=O)NCC3(N4CCCCC4)CCCCC3)cc2)ccc1F | 0 | 21.5 | 0 | 0 | 0 | 0
CC(C)NC(=O)N1C[C@H]2[C@@H](c3ccccc31)[C@@H](CO)N2C(=O)NC(C)C | - | 0 | - | - | - | 0
SMILES | dFosB activator | SIRT5 block | CDK5 p35 inh | FGF22 binding | PvdQ acylase | PglD DTNB
CC1=Nc2cc(C(=O)O)ccc2Sc2ccc(Br)cc21 | 0 | 23 | 0 | 0 | 0 | 0
CCc1nc2sccc2c(=O)[nH]1 | 0 | 0 | 0 | 44 | 0 | 0
Cc1ccc(S(=O)(=O)NC(CC(C)C)C(=O)NCC(c2ccco2)N2CCCCC2)cc1 (configuration not stated) | 0 | 0 | 0 | - | 0 | 0
CCOc1ccc(NC(=O)/C=C/c2ccc(OC)cc2)c([N+](=O)[O-])c1 | 0 | - | 0 | - | 0 | 0
Cc1cccc2cc(/C=N/NC(=O)c3ccccc3O)c(Cl)nc12 | 0 | 0 | 0 | 0 | 0 | -
COCC(=O)N1C[C@@H](C)[C@H](OC)CN(C)C(=O)c2ccc(NC(=O)c3cc(C)on3)cc2OC[C@@H]1C | - | 0 | - | 0 | - | 0
Cc1ccccc1-c1ccc([C@H]2[C@@H](CO)N3CCCCN(S(=O)(=O)c4cn(C)cn4)C[C@@H]23)cc1 | - | 0 | - | 0 | - | 0
CCOC(=O)N1CCN(C(=O)CNC(=O)Cn2cnc3ccccc3c2=O)CC1 | 0 | 0 | 0 | 44 | 0 | 0
COC(=O)C1CCN(C(=O)Cc2ccccc2OC)CC1 | 0 | 0 | 0 | 43.1 | 0 | -
CC(C)CC#Cc1ccc2c(c1)O[C@@H](CN(C)C(=O)NC1CCCC1)[C@H](C)CN([C@@H](C)CO)S2(=O)=O | - | 16 | - | 0 | - | 0
C[C@@H]1CN([C@H](C)CO)S(=O)(=O)c2ccc(C#Cc3ccc(F)cc3)cc2O[C@H]1CN(C)C(=O)NC1CCCCC1 | - | 18 | - | 0 | - | 0
CN1C(=O)c2cc(NC(=O)C3CCOCC3)ccc2OC[C@@H]2O[C@H](CC(=O)NC3CCCC3)CC[C@H]21 | - | 0 | - | 0 | - | 0
COc1ccc(NC(=O)N[C@@H]2CC[C@@H](CCNC(=O)c3ccccc3F)O[C@H]2CO)cc1 | - | 0 | - | 0 | - | 0
CC(=O)N1[C@@H](CO)[C@H](c2ccc(-c3cccc(F)c3)cc2)[C@@H]1CNC(=O)C1CC1 | - | - | - | - | - | 0
CN(C)C(=O)c1ccc(-c2ccc3c(c2)[C@@H]2[C@@H](CCN2S(=O)(=O)c2cn(C)cn2)[C@H](CO)N3)cc1 | - | 0 | - | 0 | - | 0
CC(C)c1ccc(NC(=O)c2csnn2)cc1 | 0 | 0 | 0 | 0 | 0 | 0
CN(C)/C=C/C(=O)c1ccc(Cl)s1 | 0 | 0 | 0 | 44.7 | 0 | -
CCCCCCn1c(=O)n2n(c1=O)[C@@H]1CN(S(=O)(=O)c3ccc(C)cc3)C[C@]1(O)[C@@H](OC(=O)NCc1ccccc1)C2 | - | 20 | - | 0 | - | 0
COCCCNC(=S)NC1CC2CCC(C1)N2Cc1ccccc1 (configuration not stated) | 0 | 0 | 0 | 43 | 0 | -
CC1=Nc2ccccc2N=C(N)C1c1ccccc1 (configuration not stated) | 0 | 0 | 0 | 44 | 0 | -
CCS(=O)(=O)Nc1ccc2c(c1)C(=O)N(C)[C@H]1CC[C@@H](CC(=O)N[C@@H]3CCN(Cc4ccccc4)C3)O[C@@H]1CO2 | - | - | - | - | - | 0
Cc1cccc(Oc2ccc(Cl)cc2N)c1 | 0 | 112 | 0 | 0 | 0 | 0
C[C@@H]1CN([C@H](C)CO)C(=O)c2cc(NC(=O)Nc3cccc4ccccc34)ccc2O[C@H]1CN(C)Cc1ccc(C(=O)O)cc1 | - | 0 | - | 0 | - | 0
CCOP(=O)(OCC)C1NC(=O)N(c2ccccc2)C1=O (configuration not stated) | 0 | 29.8 | 0 | 0 | 0 | 0
